Inconclusive results are not listed. The source made the active and inactive calls. The calls were made as follows: active = hit-call score of the fitted dose curve at least 0.9, where 1 is the maximum; inconclusive = response in the unintended direction; inactive = score below 0.9.
target: Retinoic acid receptor alpha (Homo sapiens) (UniProt P10276); experiment: ATG_RARa_TRANS: Attagene TRANS-FACTORIAL HepG2 Assay for human Retinoic Acid Receptor alpha (RARa) (AID 2283005)
In short: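 HepG2 transiently transfected with multiplex GAL4-UAS reporter units including a human RARa–GAL4 chimera; 24 h compound exposure. Reporter mRNA quantified by RT-PCR, 6-FAM labeling and capillary electrophoresis; gain of signal versus DMSO.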

Retinoic acid receptor alpha (Homo sapiens), sequence (P10276 whole entry, looked up, the tested form may be a part): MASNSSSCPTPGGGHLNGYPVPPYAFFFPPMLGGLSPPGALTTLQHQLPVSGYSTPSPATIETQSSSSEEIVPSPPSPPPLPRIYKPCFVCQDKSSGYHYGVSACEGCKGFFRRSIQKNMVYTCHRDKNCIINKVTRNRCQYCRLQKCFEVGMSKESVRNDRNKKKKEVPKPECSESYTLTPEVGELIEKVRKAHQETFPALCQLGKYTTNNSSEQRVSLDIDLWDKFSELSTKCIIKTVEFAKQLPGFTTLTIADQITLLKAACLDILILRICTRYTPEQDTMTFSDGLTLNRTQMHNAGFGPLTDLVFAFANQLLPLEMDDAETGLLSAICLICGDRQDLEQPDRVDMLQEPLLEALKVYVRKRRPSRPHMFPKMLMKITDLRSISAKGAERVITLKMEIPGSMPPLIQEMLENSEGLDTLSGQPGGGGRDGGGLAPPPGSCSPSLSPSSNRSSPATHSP

SMILES	outcome
Nc1ccc(Cl)c(N)c1	inactive
O=C(Nc1ccccc1)c1cc(Cl)ccc1O	inactive
CC1=CCC2CC1C2(C)C (stereo not drawn)	inactive
Cc1c(C(=O)c2c[nH]n(C)c2=O)ccc(S(C)(=O)=O)c1C1=NOCC1	inactive
CC1(C)CCC[C@]2(C)[C@H]3CC(=O)O[C@]3(C)CC[C@@H]12	inactive
CC(C)COC(=O)CC(C(=O)OCC(C)C)S(=O)(=O)O (stereo not drawn)	inactive
[Cl][Sc]([Cl])[Cl]	inactive
CCN(CC)c1cccc(C)c1	inactive
CCc1cccc(C)c1N	inactive
COc1ccc(-c2coc3cc(O)cc(O)c3c2=O)cc1	inactive
CC(=O)c1ccc(S(=O)(=O)NC(=O)NC2CCCCC2)cc1	inactive
CC(=O)C(C)C	inactive
CC=CC(=O)OCC(C)C	inactive
CCCCCCCOC(=O)c1ccc(O)cc1	inactive
CC1C(C)(C)C2=C(C(=O)CCC2)C1(C)C (stereo not drawn)	inactive
CCOC(=O)c1ccccc1C	inactive
CC(=O)OC/C=C(/C)CCC=C(C)C	inactive
CC1(C)C(=O)N(CO)C(=O)N1CO	inactive
CCCCCCCCCCCCCC(=O)OC(C)C	inactive
CCOC(=O)[C@H](O)[C@@H](O)C(=O)OCC	inactive
C=C(C)[C@@H]1CC=C(C)CC1	inactive
CC(=O)OCC=C(C)C	inactive
O=S(=O)(O)c1ccc(N=Nc2c(O)ccc3ccccc23)cc1	inactive
CCCCC(CC)COC(=O)/C=C/c1ccc(OC)cc1 (stereo not drawn)	inactive
CC1=CC(C)C(C=O)CC1 (stereo not drawn)	inactive
CN(C)c1ccc2nc3ccc(=[N+](C)C)cc-3sc2c1	inactive
CC(C)c1ccc2ncccc2c1	inactive
O=C1CCCCC1C1CCCCC1 (stereo not drawn)	inactive
